Measurements published in PubChem BioAssay (NCI).
The panel holds about 83,000 compounds, 20% with a hit somewhere; the sample as a whole holds those more often.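 Percent growth is the endpoint: 0 to 100 indicates growth inhibition (40 means 60% inhibition), 0 means no net growth, and negative values indicate cell death.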 A number with no mark means an inactive call. Active and inactive are the calls of the source. The calls were made as follows: active = growth percent below 10; inactive = the rest.

Legend:
Assay in all cases: NCI-60 one-dose screen, 48 h (100 = growth as untreated, 0 = no growth, -100 = all killed)
Conditions in all cases: 10 µM unless noted
DU-145 prostate = system: DU-145 prostate
K-562 leukemia = system: K-562 leukemia
MALME-3M melanoma = system: MALME-3M melanoma
MDA-MB-231 breast = system: MDA-MB-231 breast
RXF 393 renal = system: RXF 393 renal
SF-268 CNS = system: SF-268 CNS
SF-295 CNS = system: SF-295 CNS
SF-539 CNS = system: SF-539 CNS
UACC-257 melanoma = system: UACC-257 melanoma
M14 melanoma = system: M14 melanoma
HCT-15 colon = system: HCT-15 colon
HT29 colon = system: HT29 colon
SNB-75 CNS = system: SNB-75 CNS
SNB-19 CNS = system: SNB-19 CNS
U251 CNS = system: U251 CNS
PC-3 prostate = system: PC-3 prostate
SK-MEL-5 melanoma = system: SK-MEL-5 melanoma
UACC-62 melanoma = system: UACC-62 melanoma
LOX IMVI melanoma = system: LOX IMVI melanoma
SK-MEL-28 melanoma = system: SK-MEL-28 melanoma

Row | SMILES | growth (DU-145 prostate) | growth (K-562 leukemia) | growth (MALME-3M melanoma) [%] | growth (MDA-MB-231 breast) | growth (RXF 393 renal) | growth (SF-268 CNS) | growth (SF-295 CNS) | growth (SF-539 CNS) | growth (UACC-257 melanoma) [%] | growth (M14 melanoma) | growth (HCT-15 colon) | growth (HT29 colon) | growth (SNB-75 CNS) | growth (SNB-19 CNS) | growth (U251 CNS) | growth (PC-3 prostate) | growth (SK-MEL-5 melanoma) [%] | growth (UACC-62 melanoma) [%] | growth (LOX IMVI melanoma) | growth (SK-MEL-28 melanoma)
1 | O=C(Cc1ccc(F)c(Cl)c1)Nc1cc(C2(C(F)(F)F)CC2)nn1Cc1ccccc1 | 89.8% | 77.1% | 60.4 | 14.1% | -23.5% (active) | 17.1% | 24.8% | 50.6% | 91.1 | 70.8% | 93.9% | 18% | -21.6% (active) | 9.43% (active) | 24.3% | 86.8% | 83.6 | 65.9 | 86.3% | 98%
2 | CCCCOc1nc2c(C)cccc2cc1-c1cc(-c2ccc(Cl)cc2)nc(-c2ccc(Cl)cc2)c1 | 109% | 91.2% | 95.5 | 89.5% | 106% | 92.7% | 101% | 96.8% | 98.9 | 101% | 103% | 103% | 106% | 92.3% | 100% | 94.8% | 103 | 97.8 | 98.3% | 101%
3 | Cc1nc2nc(SCC(=O)O)[nH]c2c(=O)[nH]1 | 113% | 94.9% | 112 | 110% | 109% | 108% | 97.9% | 97.6% | 96.7 | 102% | 103% | 96.8% | 110% | 92.5% | 96.8% | 96.6% | 100 | 96.4 | 95.3% | 106%
4 | CNCCCNc1nc2ccccc2c2c(=O)c3cc(OC)ccc3sc12 | 65.4% | -20.3% (active) | 99.4 | 20% | 63.7% | 77.4% | 94.7% | 66.4% | 99.1 | 29.9% | 57.5% | 4.95% (active) | 72.6% | 79.3% | 48.3% | 68.8% | 91.6 | 99.3 | -38.1% (active) | 103%
5 | C=C1CC[C@@]2(C#N)[C@H]3[C@H](CC[C@@H]2C)[C@@H](C)C[C@@H](CC(C)(C)C#N)[C@H]13 | 45.4% | 9.97% (active) | 103 | 61.3% | 86.2% | 47% | 14.4% | 43.9% | 71.9 | 20.9% | 43.6% | 46.8% | 44.6% | 56.4% | 46.4% | 23.2% | 37.5 | 43.5 | 26.6% | 60.3%
6 | Cc1ccc(C(=O)N/N=C/c2cccc(Oc3ccccc3)c2)cn1 | 88.7% | 23.8% | 64.8 | 65.3% | 71.6% | 79.1% | 41.6% | 72.9% | 72.4 | 50% | 38.5% | 20% | 65.7% | 65.6% | 58.9% | 76.7% | 47.4 | 38.3 | 63.9% | 63.7%
7 | CCCCCCCCCCCCCCCCCC1OCC(COC(=O)O[C@]2(CC)C(=O)OCc3c2cc2n(c3=O)Cc3cc4ccccc4nc3-2)O1 (stereo not given in full) | 76% | 88.4% | 101 | 93.1% | 89.4% | 45.7% | 23.4% | 68.1% | 95.9 | 75.3% | 83.5% | 79.6% | 79.6% | 57.6% | 56.5% | 77.8% | 84.6 | 31.6 | 59.7% | 111%
8 | N#C/C(=C\c1cccc2cnccc12)n1nnc2cccc(F)c21 | 2.26% (active) | 11.9% | 22.6 | 31.7% | -2.13% (active) | 67.4% | 93.4% | 36.6% | 52.1 | 35.1% | 10.2% | 27.5% | -5.04% (active) | 80.7% | 78.9% | 48.7% | 58.7 | 36.5 | 14.9% | 37.1%
9 | O=C(N/N=C/c1ccc(Cl)cc1)c1ccc(C(F)(F)F)nc1Nc1cccc(C(F)(F)F)c1 | 13.2% | 1.81% (active) | 50.4 | 16% | 42.6% | 2.52% (active) | -22.9% (active) | 3.47% (active) | 20 | 42.7% | -5.13% (active) | 16.1% | 61.3% | 30.4% | 5.89% (active) | 9.4% (active) | 33.1 | 26.7 | -13.9% (active) | -2% (active)
10 | COc1ccc2sc3c(NCCO)nc4ccccc4c3c(=O)c2c1 | 106% | 76.7% | 104 | 85.3% | 104% | 100% | 100% | 86.1% | 109 | 104% | 81% | 101% | 103% | 95.4% | 93.1% | 91.4% | 93.7 | 94.5 | 88% | 122%
11 | C#C[C@]1(O)CC[C@H]2[C@@H]3CC=C4c5sc(Nc6ccccc6)nc5CC[C@]4(C)[C@H]3CC[C@@]21C | 16.2% | 9.63% (active) | 25.8 | 27.7% | -53.1% (active) | 24.3% | -56.4% (active) | -51.1% (active) | 30.4 | 2.55% (active) | -28.1% (active) | 6.31% (active) | -22.2% (active) | 49.4% | 13.8% | 10.4% | 14.2 | 19.6 | -6.23% (active) | -19.9% (active)
12 | CCN(CC)c1ccc(C2=NN(C(C)=O)C(c3cc(OC)c(OC)c(OC)c3)C2)cc1 (stereo not given) | -39.4% (active) | -4.46% (active) | 21.7 | 3.7% (active) | -44% (active) | 18.8% | 7.69% (active) | 2.39% (active) | 55.9 | -28.8% (active) | 12.8% | 8.86% (active) | 17.8% | 40.1% | 18.7% | 20.4% | 23.4 | 13.1 | 31.5% | 51.8%
13 | CC(C)(C)NC(=O)C(OC(=O)c1cccc(Cl)c1)c1ccc(Cl)cc1 (stereo not given) | 103% | 92.5% | 103 | 112% | 111% | 100% | 98.1% | 95.1% | 97.1 | 94.1% | 103% | 87.6% | 103% | 103% | 94.5% | 94% | 98.2 | 104 | 94.1% | 105%
